This is an account of results in paper PMC5540273 (PLoS ONE, 2017).

Among the test systems are FGFR1; FGFR2; FGFR3; FGFR4; FGR; FLT1; FLT3-autoinhibited; FLT3; FLT4; FRK.
Common to all, as to details: concentration: 1 μM, replicates: in singlicate; n = 1

Each structure is given as a SMILES string.
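Also: KINOMEscan kinase panel screen.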

As to `Nc1ncc(-c2cn[nH]c2)c2scc(-c3ccc4c(c3)CCN4C(=O)Cc3ccccc3)c12` [GSK2593067], the “%Inh” value is on record as 37% in the assay on FGFR1; 31% with FGFR2; 19% in the assay with FGFR3; 0% in the assay on FGFR4; 80% in the assay on FGR; 83% with FLT1. The “%Inh” value was determined as 13% in the assay on FLT3-autoinhibited, 98.4% with FLT3, 43% in the assay on FLT4 and 38% in the assay on FRK.

Turning to `CCOc1nccc(-c2c(-c3ccc(F)cc3)ncn2C2CCNCC2)n1` [SB-249175], the “%Inh” value in the assay with FGFR1 stood at 25%; with FGFR2, 3%; in the assay with FGFR3, 11%; in the assay with FGFR4, 4%; in the assay with FGR it was 0%; in the assay with FLT1, 18%. For the same molecule, the “%Inh” value in the assay on FLT3-autoinhibited came out at 18%; with FLT3 it was 39%; with FLT4, 2%; in the assay with FRK, 6%.

As for `Cn1cc(-c2cnc(N)c3c(-c4ccc5c(c4)CCN5C(=O)Cc4ccccc4)csc23)cn1` [GSK2593074], the “%Inh” value with FGFR1 was 28%; in the assay with FGFR2, 40%; in the assay with FGFR3, 49%; with FGFR4, 0%; with FGR, 75%; in the assay on FLT1 it was 79%. For the same molecule, the “%Inh” value amounted to 0% in the assay on FLT3-autoinhibited, 99% in the assay with FLT3, 31% in the assay on FLT4 and 38% in the assay on FRK.

Take `O=C(O)C(F)(F)F.O=c1[nH]ccc2nc(N[C@@H]3CCNC3)nc(Nc3cc(Cl)cc(Cl)c3)c12` [GSK2188764]: the “%Inh” value with FGFR1 is reported as 0%; in the assay with FGFR2, 0%; in the assay with FGFR3 it was 25%; with FGFR4, 27%; in the assay on FGR, 44%; with FLT1 it was 0%. Moreover, the “%Inh” value was 67% in the assay with FLT3-autoinhibited, 23% with FLT3, 9% with FLT4 and 4% with FRK.

With `Fc1cc(Cl)ccc1Nc1ccnc2cc(-c3ccc(CN4CCOCC4)o3)ccc12` [GW560109], the “%Inh” value in the assay with FGFR1 is on record as 40%; in the assay on FGFR2 it was 33%; in the assay with FGFR3 it was 26%; in the assay with FGFR4, 30%; with FGR, 91.2%; in the assay with FLT1 it was 86%. Further, the “%Inh” value with FLT3-autoinhibited was 6%; with FLT3, 53%; in the assay with FLT4, 88%; in the assay with FRK it was 86%.

Take `N#CC1(c2cccc(C(=O)Nc3cccc(Oc4ccc5nc(NC(=O)C6CC6)sc5n4)c3)c2)CC1`: the “%Inh” value with FGFR1 is reported as 92.7%; in the assay with FGFR2 it was 95.3%; with FGFR3, 70%; in the assay with FGFR4, 70%; in the assay on FGR it was 88%; in the assay with FLT1 it was 98.5%. Also, the “%Inh” value in the assay with FLT3-autoinhibited was found to be 16%; with FLT3 it was 96%; in the assay with FLT4 it was 100%; with FRK it was 98%.

On to `COC(=O)Nc1nc2ccc(Oc3ccc(CC(=O)Nc4cc(C(F)(F)F)ccc4F)cc3)cc2[nH]1` [GW680903], for which the “%Inh” value was found to be 0% with FGFR1; 6% in the assay with FGFR2; 8% in the assay on FGFR3; 4% in the assay with FGFR4; 10% with FGR; 93% in the assay on FLT1. Further, the “%Inh” value with FLT3-autoinhibited is recorded as 20%; in the assay with FLT3, 99.3%; in the assay on FLT4 it was 72%; in the assay on FRK, 19%.

Consider `Cc1ccc(-c2ccc3occ(-c4ccc(S(C)=O)cc4)c3c2)nn1` (stereo not shown), for which the “%Inh” value in the assay on FGFR1 is on record as 0%; with FGFR2 it was 2%; with FGFR3, 4%; in the assay on FGFR4 it was 0%; in the assay with FGR, 15%; in the assay with FLT1 it was 0%. The “%Inh” value in the assay on FLT3-autoinhibited, with FLT3, with FLT4 and in the assay on FRK was 0% each time.

For `Cc1cccc(Nc2nc(NCCN)ncc2C(N)=O)c1` [GSK1292139], the “%Inh” value stood at 0% in the assay with FGFR1; 0% in the assay on FGFR2; 0% with FGFR3; 0% in the assay on FGFR4; 49% with FGR; 7% with FLT1. In addition, the “%Inh” value is listed as 15% in the assay on FLT3-autoinhibited, 13% in the assay with FLT3, 0% with FLT4 and 0% in the assay with FRK.

For the molecule `CN1CCN(Cc2ccc(NC(=O)Nc3ccc(N(C)c4ccnc(Nc5ccc(CS(C)(=O)=O)cc5)n4)cc3)cc2)CC1.Cl` [GW827654], the “%Inh” value in the assay with FGFR1 amounted to 5%; in the assay on FGFR2, 23%; with FGFR3, 9%; in the assay on FGFR4, 0%; in the assay with FGR, 49%; in the assay on FLT1, 99.8%. Moreover, the “%Inh” value worked out at 95.2% in the assay on FLT3-autoinhibited, 99.8% with FLT3, 100% in the assay on FLT4 and 84% with FRK.

As for `CC(C)c1nc(-c2ccc(F)c(NS(=O)(=O)c3c(F)cccc3F)c2)c(-c2ccnc(Nc3ccc(N4CCOCC4)nc3)n2)s1` [GSK1804250], the “%Inh” value in the assay on FGFR1 stood at 24%; in the assay on FGFR2, 11%; in the assay with FGFR3, 8%; in the assay with FGFR4 it was 0%; in the assay with FGR, 97.7%; in the assay on FLT1, 88%. In addition, the “%Inh” value in the assay on FLT3-autoinhibited amounted to 0%; with FLT3, 12%; in the assay on FLT4 it was 97.3%; in the assay on FRK, 89%.

Turning to `COc1ccc(NC(=O)c2ccoc2)cc1-c1ccc(C(=O)NCC2CC2)cc1` [GW810437], the “%Inh” value is 3% in the assay with FGFR1; 0% with FGFR2; 0% in the assay with FGFR3; 1% in the assay on FGFR4; 0% with FGR; 0% in the assay with FLT1. The “%Inh” value in the assay on FLT3-autoinhibited was found to be 0%; in the assay on FLT3 it was 0%; in the assay on FLT4 it was 12%; in the assay with FRK it was 14%.

`c1ccc(Oc2ccc(Nc3ccnc4cc(-c5ccc(CN6CCCCC6)o5)ccc34)cc2)nc1` [GW567143]: the “%Inh” value came out at 9% with FGFR1; 0% in the assay on FGFR2; 1% in the assay on FGFR3; 1% in the assay with FGFR4; 65% with FGR; 20% in the assay with FLT1. Further, the “%Inh” value in the assay with FLT3-autoinhibited is reported as 67%; in the assay with FLT3, 98.4%; in the assay on FLT4, 23%; in the assay with FRK, 33%.

For the molecule `Cc1ccc(NC(=O)c2cccc(N3CCCCC3)c2)cc1-c1ccc(C(=O)NCC2CC2)cc1` [GSK1917008], the “%Inh” value with FGFR1 is 21%; with FGFR2, 20%; in the assay with FGFR3, 21%; with FGFR4, 18%; in the assay on FGR, 24%; with FLT1, 34%. The “%Inh” value stood at 20% with FLT3-autoinhibited, 0% in the assay on FLT3, 13% in the assay on FLT4 and 49% with FRK.

As to `O=C(Nc1n[nH]c2nc(-c3ccccc3)ccc12)C1CC1` [SB-708999], the “%Inh” value in the assay with FGFR1 stood at 0%; in the assay with FGFR2 it was 33%; in the assay with FGFR3 it was 26%; in the assay with FGFR4 it was 12%; in the assay on FGR, 9%; in the assay with FLT1 it was 11%. Moreover, the “%Inh” value in the assay on FLT3-autoinhibited is on record as 0%; with FLT3 it was 42%; in the assay with FLT4, 4%; in the assay with FRK, 5%.

As to `Cc1cc(-c2c(-c3ccc(F)cc3)ncn2CCCN2CCOCC2)nc(N)n1` [SB-222517], the “%Inh” value in the assay with FGFR1 came out at 20%; in the assay on FGFR2 it was 0%; in the assay with FGFR3 it was 0%; with FGFR4 it was 0%; in the assay on FGR, 9%; with FLT1, 0%. Moreover, the “%Inh” value with FLT3-autoinhibited is given as 0%; with FLT3, 27%; with FLT4 it was 0%; with FRK it was 0%.
